Unmarked numbers belong to inactive results. No rule for the calls is given here. Where a SMILES comes first, the peptide text is derived from it. The star is where a group is joined. Boc = CC(C)(C)OC(=O)*
target: Pantothenate synthetase (Mycobacterium tuberculosis (strain ATCC 25618 / H37Rv)) (UniProt P9WIL5); test: Coupled enzyme confirmation of inhibitors against recombinant Mtb PanC (AID 375); conditions: coupled enzyme assay; at 10 µM, stronger effect = higher value;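 also: 0% = full reaction with vehicle and 100% = no enzyme background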
Sequence (P9WIL5 whole entry, looked up): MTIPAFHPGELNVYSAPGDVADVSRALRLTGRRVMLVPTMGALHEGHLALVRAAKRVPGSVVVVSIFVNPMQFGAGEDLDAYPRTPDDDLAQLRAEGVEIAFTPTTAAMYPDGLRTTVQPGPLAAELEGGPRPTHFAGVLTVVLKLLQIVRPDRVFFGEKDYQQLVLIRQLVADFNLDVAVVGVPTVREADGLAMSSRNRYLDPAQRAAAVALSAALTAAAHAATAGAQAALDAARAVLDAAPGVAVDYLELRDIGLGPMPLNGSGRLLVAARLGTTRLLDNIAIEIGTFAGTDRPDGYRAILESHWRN

Row | Compound | inhibition [%]
1 | COc1cccc(-c2cc(C(=O)Nc3cc(OC)c(OC)c(OC)c3)no2)c1 | 0
2 | COC(=O)C1=C(C)NC(C)=C(C(=O)OC)C1C1CC=CCC1 (centres undefined) | 3
3 | O=C1C/C(=C/NCc2ccccc2)C(=O)N1 | 3
4 | CCN(Cc1nc2ccccc2c(=O)[nH]1)Cc1nc2cc(OC)c(OC)cc2c(=O)[nH]1 | 0
5 | CC(CN1CCOCC1)(NS(=O)(=O)c1ccccc1)c1ccccc1 (centres undefined) | 1
6 | O=C(Cn1ncc2ccccc21)N1CCN(c2cccc(C(F)(F)F)c2)CC1 | 2
7 | CC1(C)S[C@@H]2[C@H](NC(=O)C(C(=O)O)c3ccccc3)C(=O)N2[C@H]1C(=O)O (some centres undefined) | 0
8 | CCCC(=O)Nc1nnc(CC(=O)N2CCCC2)s1 | 0
9 | Cc1cccc(C(=O)N2CCC(n3nnc4cc(F)ccc43)CC2)c1 | 0
10 | CC(C)CCNC(=O)C(c1ccco1)N(CC1CCCO1)C(=O)Cn1nnc2ccccc21 (centres undefined) | 0
11 | O=C(O)CCCCCNc1nc(=S)[nH]c2ccccc12 | 0
12 | COc1ccc(CCNC(=O)C2(C)CCC(=O)N2Cc2ccc3c(c2)OCO3)cc1OC (centres undefined) | 1
13 | CCN1C(=O)Cc2cc(S(=O)(=O)N3CCOCC3)ccc21 | 9
14 | COc1ccc2nc(C)cc(N3CCOCC3)c2c1 | 0
15 | CCc1nc2sc(C)c(C)c2c(=O)n1CCO | 7
16 | CC(NC(=O)COc1ccccc1)C(=O)NC1=NCCS1 (centres undefined) | 0
17 | O=C(NCc1ccccc1)C1CCCN1S(=O)(=O)c1cccc2cccnc12 (centres undefined) | 0
18 | CCOc1cccc(OCCCCn2ccnc2)c1 | 0
19 | N#C/C(=C(/O)COC(=O)CCC1CCCCC1)c1nc2ccccc2[nH]1 | 6
20 | CC(=O)N1CCN(c2ccc(S(=O)(=O)N3CCCCC3)cn2)CC1 | 0

Row | Compound | inhibition [%]
21 | COc1cccc(-c2cc(C(=O)N3CCc4ccccc4C3)no2)c1 | 10
22 | CCOC(=O)c1[nH]c(CSc2nnc(-c3ccncc3)n2CCOC)c(C(=O)OCC)c1C | 3
23 | CSCCC(NC(=O)OC(C)(C)C)C(=O)NC(CC(C)C)C(N)=O (stereo not drawn) (Boc-Met-Leu-NH2; configuration not given here) | 0
24 | CCOc1ccccc1NC(=O)CSc1c(C)n[nH]c1C | 5
25 | Cc1cc(C)c2c(CC(=O)NCc3ccco3)coc2c1 | 0
26 | CC(=O)c1ccccc1OCCn1nnc(-c2ccc(C)cc2)n1 | 0
27 | Cc1nn(-c2ccccc2)c2[nH]c(C(F)(F)F)cc(=O)c12 | 1
28 | Cc1oc(-c2ccccc2Cl)nc1CSCC(=O)N1CCCC1 | 1
29 | CC(NC(=O)c1noc2c1CCCCC2)c1ccccc1 (centres undefined) | 0
30 | Cc1nn(C)c(C)c1NC(=O)CCSc1nc(-c2ccco2)cc(C(F)(F)F)n1 | 6
31 | O=C(CCNC(=O)c1ccc(Br)o1)NC1CCCC1 | 0
32 | COC(=O)C(NC(C)=O)(Nc1ccccn1)C(F)(F)F (centres undefined) | 1
33 | c1ccc2c(NC3CCCC3)nnc(NC3CCCC3)c2c1 | 0
34 | Cc1cc(NS(=O)(=O)c2ccc(NC(=O)Nc3ccc4c(c3)OCO4)cc2)no1 | 0
35 | Cc1cc(C)nc(Sc2ccc3nnc(C(F)(F)C(F)(F)C(F)(F)F)n3n2)n1 | 6
36 | Fc1ccc(-c2nnc3ccc(N4CCCC4)nn23)cc1 | 1
37 | O=C(Nc1nc(-c2ccc(S(=O)(=O)N3CCCC3)cc2)cs1)C1COc2ccccc2O1 (centres undefined) | 0
38 | COc1cccc(OC)c1C(=O)N1CCN(S(=O)(=O)c2ccccc2)CC1 | 0
39 | CCOC(=O)N1CCN(C(=O)C2c3cc(OC)c(OC)cc3C(=O)N3CCc4ccccc4C23)CC1 (centres undefined) | 4

Source: PubChem BioAssay
